The list is not random: actives were taken first. Their share in the collection is about 9.4%.
ALDH1A1 inh = qHTS Assay for Inhibitors of Aldehyde Dehydrogenase 1 (ALDH1A1). Aldehyde dehydrogenase 1A1 (Homo sapiens), P00352. Purified ALDH1A1, NADH fluorescence, propionaldehyde substrate. Potency, µM (doses to about 75.3 µM), inactives show top-dose activity, negative = inhibition, usual class: inhibitors. 7.3% of 220,000 active. AID 1030, 2008; active means well fitted inhibition curve with a large enough effect, not every such curve was filed as active; inconclusive means small, poorly fitted or top-dose-only effect, or another doubt; inactive means no such curve, though single readings can be large or run the other way;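 further: potency means the concentration at half of the fitted maximal effect; plate controls were no enzyme wells and a reference inhibitor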
Target sequence (P00352 whole entry, looked up): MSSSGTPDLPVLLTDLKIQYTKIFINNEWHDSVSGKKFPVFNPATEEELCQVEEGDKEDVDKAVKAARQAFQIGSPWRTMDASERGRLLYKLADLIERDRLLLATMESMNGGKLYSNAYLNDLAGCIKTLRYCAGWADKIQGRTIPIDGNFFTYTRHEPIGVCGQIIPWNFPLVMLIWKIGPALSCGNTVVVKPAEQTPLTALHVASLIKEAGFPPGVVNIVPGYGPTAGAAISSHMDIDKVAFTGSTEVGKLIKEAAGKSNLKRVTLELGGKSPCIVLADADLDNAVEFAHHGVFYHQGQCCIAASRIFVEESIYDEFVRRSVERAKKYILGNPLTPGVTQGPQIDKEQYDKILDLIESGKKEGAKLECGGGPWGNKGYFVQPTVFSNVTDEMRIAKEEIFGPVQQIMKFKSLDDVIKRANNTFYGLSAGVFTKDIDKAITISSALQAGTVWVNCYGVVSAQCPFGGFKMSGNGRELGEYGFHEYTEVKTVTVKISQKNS
HttQ103 aggreg = qHTS Multiplex Assay to Identify Dual Action Probes in a Cell Model of Huntington: Aggregate Formation (GFP); Potency, µM (highest dose often 46.1 µM), inactives show at the highest dose activity change, negative = inhibition, most hits filed as inhibitors; PC12 HttQ103-GFP aggregates, Acumen cytometry, 40 h; 1.1% of 220,000 active; further: potency means the concentration at half of the fitted maximal effect; on the % scale 0 is the no-effect control and ±100 the full control effect; nearly all actives have a fitted effect of over 60% in size
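Steps: seed 1500 PC12 HTTQ103-GFP cells/well; add tebufenozide, 100 nM final; add compound titration; add ATPLite reagent; quantify GFP aggregates by laser scanning cytometry.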
HTT ATP protect = qHTS Multiplex Assay to Identify Dual Action Probes in a Cell Model of Huntington: Cytoprotection (ATP); PC12 HTT-Q103 induced, cytoprotection, ATP luminescence, 40 h; Potency, µM (titrated, usually from 56.4 µM), for the others: cytoprotection (ATP increase), most hits filed as activators; 0.14% of 230,000 active; AID 1471, 2008; further: potency means the concentration at half of the fitted maximal effect; % of control where 0% means no effect; nearly all actives have a fitted effect of over 45% in size
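PC12 cells stably carrying ecdysone-inducible Htt exon 1 (Q103)–GFP were induced with 100 nM tebufenozide (final) alongside library compounds in a dose series. Cytoprotection was scored as retained ATP by ATPlite luminescence.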
IMPase cell inh = qHTS Assay for Identifying the Cell-Membrane Permeable IMPase Inhibitors. Inositol monophosphatase 1 (Rattus norvegicus), P97697. CHO-M1 cells, IP1 accumulation, HTRF TR-FRET ratio. inhibition (IP1 accumulation), % at 46.1 µM. 120,000 tested, under 10 active. AID 901, 2007; active means well fitted curve in the direction sought with a large enough effect in the signal ratio, not every such curve was filed as active; inconclusive means small, poorly fitted or top-dose-only effect, or a change in a side signal; inactive means no such curve, though single readings can be large or run the other way; the % refers to the signal ratio;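 further: cells stimulated with carbachol in lithium chloride buffer; plate controls were DMSO basal wells for no effect and reference inhibitor wells for full effect; higher means more IMPase inhibition seen as more IP1 and lower FRET ratio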
Target sequence (P97697 whole entry, looked up): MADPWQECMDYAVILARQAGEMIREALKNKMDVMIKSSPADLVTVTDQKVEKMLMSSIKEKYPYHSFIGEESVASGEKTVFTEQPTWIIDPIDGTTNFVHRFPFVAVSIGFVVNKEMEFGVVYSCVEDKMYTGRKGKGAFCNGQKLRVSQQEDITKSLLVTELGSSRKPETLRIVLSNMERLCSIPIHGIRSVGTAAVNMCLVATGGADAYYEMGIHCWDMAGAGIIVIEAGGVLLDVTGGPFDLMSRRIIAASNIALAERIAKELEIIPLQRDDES
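Cellular IMPase inhibition is scored as a rise in cytosolic IP1, detected by competitive TR-FRET between d2-labelled IP1 and a europium anti-IP1 antibody. M1-expressing CHO cells were stimulated with carbachol for 30 min at 37C, with lithium (50 mM LiCl) present in the buffer.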
HPGD inh = qHTS Assay for Inhibitors of HPGD (15-Hydroxyprostaglandin Dehydrogenase); 15-hydroxyprostaglandin dehydrogenase [NAD(+)] (Homo sapiens), P15428; purified HPGD, NADH fluorescence kinetic, PGE2 substrate; Potency, µM, for the others: at the highest dose activity change, negative = inhibition, most hits filed as inhibitors; 4.3% of 150,000 active; active means well fitted inhibition curve with a large enough effect, not every such curve was filed as active; inconclusive means small, poorly fitted or top-dose-only effect, or another doubt; inactive means no such curve, though single readings can be large or run the other way; further: potency means the concentration at half of the fitted maximal effect; on the % scale 0 is the no-effect control and ±100 the full control effect
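NADH formation kinetics: reaction with 30 uM PGE2 and 1 mM NAD+ (final), 20 nM enzyme, Tris-HCl pH 8 with Tween 20, after 15 min compound preincubation at room temperature. Fluorescence change, last versus first of five reads.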
IMPase Li cell = qHTS Assay for Identifying the Cell-Membrane Permeable IMPase Inhibitors: Potentiation with Lithium; Potency, µM (top dose mostly 59.4 µM), without a hit: top-dose activity, negative = IMPase inhibition, actives largely listed as inhibitors; 0.35% of 210,000 active; CHO-M1 cells, IP1 TR-FRET (IP-One), carbachol + lithium; AID 1457, 2008;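 further: IP1 builds up when IMPase is blocked and the TR-FRET signal falls; potency means the concentration at half of the fitted maximal effect; plate controls were basal vehicle for no effect and high inhibitor control for full effect; nearly all actives have a fitted effect of over 50% in size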
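Steps: plate 2000 CHO-M1 cells per well and culture 16–30 h; add compound and lithium; incubate 30 min, 37C; add d2-IP1 tracer and Eu cryptate anti-IP1 antibody in lysis buffer; read after 10 min at room temperature.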
Numbers without * were called inactive; ? = inconclusive; nt = no result given; [ ] = another dose, or the depositor's remark. Unless noted, the call rests on the fitted dose curve; in most records, active means well fitted curve in the direction sought with a large enough effect; inconclusive means small, poorly fitted or top-dose-only effect, or another doubt; inactive means no such curve, though single readings can be large; an effect the other way counts as inactive or inconclusive.

SMILES	ALDH1A1 inh	HttQ103 aggreg	HTT ATP protect	IMPase cell inh	HPGD inh	IMPase Li cell
Cc1ccc(S(=O)(=O)N/N=C/c2ccc(OCC(=O)Nc3ccccc3Cl)cc2)cc1	-14%	-10%	-1%	-1	14µM*	9%[38.3 µM]
COC(=O)C1=C(C(=O)OC)[C@@H]2N(C)c3ccc(OC)cc3[C@@]23C[C@@H](C(=O)OC)N(S(=O)(=O)c2ccc4c(c2)OCCN4C)C3=N1	12%[13.5 µM]	nt	-10%[10 µM]	nt	-12%	10%
COc1ncc2nc(-c3cccc(C#N)c3)c(=O)n(CCC#N)c2n1	?	nt	-33%	nt	?	3%
CC(C)OC(=O)c1c(NC(=O)CCn2nnc3ccccc32)sc2c1CCCC2	25µM*	5%	-11%[10 µM]	10	-27%	8%[38.3 µM]
Cc1ccc2cc(CN(Cc3ccc4c(c3)OCO4)Cc3nnnn3Cc3ccco3)c(=O)[nH]c2c1	14µM*	-4%	-10%[10 µM]	1	-28%	11%[38.3 µM]
COc1ccc(-c2nnnn2-c2ccccc2OC)cc1	7.9µM*	18%	-4%	15	1%	29%
CCCC(C1=C(O)CC(C)(C)CC1=O)C1C(=O)CC(C)(C)CC1=O (stereo not drawn)	22µM*	-20%	2%[1.9 µM]	15	0%	9%
Cc1ccc(C(=O)Nc2cccc(Oc3ccccc3)c2)o1	0%	-22%[1.84 µM]	-36%	3	20µM*	38%[38.3 µM]
O=C(Nc1ccc2ccccc2c1)c1cn(-c2ccccc2)nc1-c1cccs1	?	-24%	-28%	5	?	6%[38.3 µM]
C=CCn1c(C)c(C(C)=O)cc(NC(=O)c2ccccc2)c1=O	?	1%	18%[10 µM]	nt	nt	1%
Cc1ccc(C(=O)CSc2cnc3ccccc3n2)cc1C	22µM*	-3%	nt	nt	22µM*	-2%
Cc1c(NC(=O)CNCc2ccc3c(c2)OCO3)c(=O)n(-c2ccccc2)n1C	nt	8%[9.22 µM]	-9%[10 µM]	nt	nt	nt
O=[N+]([O-])c1ccc(Cl)c(/C=N/n2c(-c3cccnc3)n[nH]c2=S)c1	7.9µM*	3%	-10%[1.9 µM]	-7	8.9µM*	-5%
CSC1=NSC2=NC(=O)/C(=C/c3coc4ccccc4c3=O)C(=N)N12	?	28%	nt	nt	?	15%
COc1ccc(C(=O)N2CCN(S(=O)(=O)c3ccc(F)cc3)CC2)cc1OC	1%	8%	0%	nt	nt	1%
CC(=O)Nc1ccc(NC(=O)C(C)N2CCN(S(=O)(=O)c3ccc(C)cc3)CC2)cc1 (stereo not drawn)	-16%	19%	-10%	nt	nt	-2%
Cc1ccc(C)c(SCC(=O)NCc2ccco2)c1	?	-8%	3%	-3	7.9µM*	-5%[38.3 µM]
Cc1ccc(CNC(=O)CCNS(=O)(=O)c2ccc(C)cc2)cc1	14µM*	-11%	-2%[10 µM]	4	-7%	3%[38.3 µM]
Cc1ccc(C)c(S(=O)(=O)Nc2ccccc2C(=O)Nc2cc(C)on2)c1	?	10µM*	-65%	6	?	1%[38.3 µM]
COC(=O)c1c(CSc2cccc(C)c2)noc1C(=O)NCc1ccco1	?	14%	30%	?	11µM*	17%[38.3 µM]
Cc1cccc(C)c1OCC(O)CN1CCN(c2ccccn2)CC1 (stereo not drawn)	7%	-4%	-32%	nt	nt	8%
CCOC(=O)c1c(NC(=O)c2ccco2)sc(C(=O)N2CCCC2)c1C	?	-12%	-4%	-3	14µM*	28%[38.3 µM]
CCN(CC)c1ccc(NC(=O)COc2ccccc2C#N)cc1S(=O)(=O)Nc1ccccc1OC	-9%	1%	28%[10 µM]	nt	3.5µM*	-5%
O=C1CCCN1CCCN1C(=O)N[C@@H](Cc2ccccc2)C1=O	4%	3%	4%	-15	-11%	-2%[38.3 µM]
N#C/C(=C\c1cc([N+](=O)[O-])ccc1Cl)C(N)=O	3%	6%	1.3µM*	nt	nt	14%
SMILES	ALDH1A1 inh	HttQ103 aggreg	HTT ATP protect	IMPase cell inh	HPGD inh	IMPase Li cell
CN1CCN(S(=O)(=O)c2cc([N+](=O)[O-])ccc2N2CCCCCC2)CC1	?	?	-20%	3	-10%	0%[38.3 µM]
CCOC(=O)COc1c(Cl)cc(C2NC(=S)NC(c3ccccc3)=C2C(C)=O)cc1OC (stereo not drawn)	?	-13%	-16%[10 µM]	nt	-4%	3%
CCC(C)(C)C1CCC(=NNC(=O)c2ccoc2C)CC1 (stereo not drawn)	25µM*	?	-3%	2	-23%	40%[38.3 µM]
O=C(O)c1cccc(-n2cccc2/C=C2/NC(=O)N(Cc3ccccc3F)C2=O)c1	14µM*	27%	nt	nt	nt	6%
NCCC[C@@H](CC(=O)N[C@@H]1CCCC[C@H]1C(=O)N[C@H](CC(=O)N[C@@H](CCC(=O)O)CC(=O)O)Cc1c[nH]c2ccccc12)NC(=O)C[C@H](CO)NC(=O)[C@@H]1CNCC[C@H]1N	?	nt	8%[1.9 µM]	nt	-6%	13%
O=C(CSc1nc2ccccc2c(=O)[nH]1)c1ccccc1	?	9%	17%[10 µM]	?	13µM*	?
Nc1nnc(SCC(=O)Nc2ccccc2C(F)(F)F)s1	nt	nt	nt	-4	nt	nt
Cc1ccc(C2(C)NC(=O)N(CC(=O)NC(=O)NC3CCCC3)C2=O)cc1 (stereo not drawn)	-7%	21%	4%	-2	-4%	17%[38.3 µM]
Cc1cc(Nc2ccccc2Br)n2nc(C)nc2n1	3%	-3%	-12%	nt	?	-6%
O=c1c(-c2ccccc2)nc2cncnc2n1Cc1ccccc1	?	nt	11%	nt	nt	9%
COC(=O)NC(c1ccc(Cl)cc1)C(C(C)=O)C(=O)OC (stereo not drawn)	13%[13.5 µM]	nt	11%[10 µM]	nt	nt	nt
Cc1[nH]nc2c1C(c1ccccc1F)CC(=O)N2 (stereo not drawn)	22µM*	-29%	-31%	2	-18%	1%[38.3 µM]
O=C(Nc1cccc(F)c1)N1CC[C@@]2(CCCN(C(=O)c3cccc(F)c3)C2)C1	8%	nt	-32%	nt	-4%	-1%
CC1(C)CC[C@]2(C(=O)O)CC[C@@]3(C)C(=CCC4[C@@]5(C)CCC(O)[C@@](C)(CO)C5CC[C@@]43C)C2C1 (stereo partly drawn)	-5%	nt	nt	nt	-2%	1%
CC(C)(C)c1ccc(CSc2nnc(-c3ccccn3)n2Cc2ccco2)cc1	?	14µM*	6%	4	-24%	57%[38.3 µM]
COc1ccc(CNc2ccnc(-c3cccc(C#N)c3)n2)c(OC)c1	?	nt	-113%	nt	nt	26%
Cc1ccc(C(=O)NCc2ccccn2)c(Cl)c1	9%	8%	-23%	-5	14µM*	10%[38.3 µM]
CCN1/C(=C/C=C/c2oc3ccc4ccccc4c3[n+]2CC)Oc2ccc3ccccc3c21	0%	0.89µM*	-75%[10 µM]	nt	nt	-1%
Cc1cc(C(=O)CSc2nnnn2-c2ccc(O)cc2)c(C)n1Cc1ccc2c(c1)OCO2	-4%	?	-69%	13	-4%	37%[38.3 µM]
Cc1ccc(-c2c(C(=O)Nc3ccccc3C)c(C)[nH]c(=S)c2C#N)o1	4%	27%	-22%	nt	nt	11µM*

Screens as filed in PubChem.
